Key:
Conditions in all cases: Compound concentration 20.0 uM, Protein concentration 2.0 uM, Result type QC Liability
[1] = target: Tyrosine-protein kinase ABL1 (Homo sapiens) (UniProt P00519)
[2] = target: Cyclin-dependent kinase 2 (Homo sapiens) (UniProt P24941)
[3] = target: Casein kinase I isoform delta (Homo sapiens) (UniProt P48730)
[4] = target: Glycogen synthase kinase-3 beta (Homo sapiens) (UniProt P49841)
[5] = target: Mitogen-activated protein kinase 1 (Homo sapiens) (UniProt P28482)
[6] = target: T1, Aurora kinase A (Homo sapiens) (UniProt O14965)
T1 sequence (whole entry): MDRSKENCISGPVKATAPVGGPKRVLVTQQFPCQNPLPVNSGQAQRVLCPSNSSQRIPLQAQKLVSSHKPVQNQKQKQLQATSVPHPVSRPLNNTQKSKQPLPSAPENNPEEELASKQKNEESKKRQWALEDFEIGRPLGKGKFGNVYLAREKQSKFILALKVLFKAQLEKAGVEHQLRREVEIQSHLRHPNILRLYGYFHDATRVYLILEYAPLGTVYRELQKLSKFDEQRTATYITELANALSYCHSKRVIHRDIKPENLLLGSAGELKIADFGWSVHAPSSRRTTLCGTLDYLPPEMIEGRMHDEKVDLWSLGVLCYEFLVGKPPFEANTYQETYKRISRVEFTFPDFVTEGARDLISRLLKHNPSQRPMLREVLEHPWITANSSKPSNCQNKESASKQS

[7] = target: T2, Transcription intermediary factor 1-alpha (Homo sapiens) (UniProt O15164)
T2 sequence (whole entry): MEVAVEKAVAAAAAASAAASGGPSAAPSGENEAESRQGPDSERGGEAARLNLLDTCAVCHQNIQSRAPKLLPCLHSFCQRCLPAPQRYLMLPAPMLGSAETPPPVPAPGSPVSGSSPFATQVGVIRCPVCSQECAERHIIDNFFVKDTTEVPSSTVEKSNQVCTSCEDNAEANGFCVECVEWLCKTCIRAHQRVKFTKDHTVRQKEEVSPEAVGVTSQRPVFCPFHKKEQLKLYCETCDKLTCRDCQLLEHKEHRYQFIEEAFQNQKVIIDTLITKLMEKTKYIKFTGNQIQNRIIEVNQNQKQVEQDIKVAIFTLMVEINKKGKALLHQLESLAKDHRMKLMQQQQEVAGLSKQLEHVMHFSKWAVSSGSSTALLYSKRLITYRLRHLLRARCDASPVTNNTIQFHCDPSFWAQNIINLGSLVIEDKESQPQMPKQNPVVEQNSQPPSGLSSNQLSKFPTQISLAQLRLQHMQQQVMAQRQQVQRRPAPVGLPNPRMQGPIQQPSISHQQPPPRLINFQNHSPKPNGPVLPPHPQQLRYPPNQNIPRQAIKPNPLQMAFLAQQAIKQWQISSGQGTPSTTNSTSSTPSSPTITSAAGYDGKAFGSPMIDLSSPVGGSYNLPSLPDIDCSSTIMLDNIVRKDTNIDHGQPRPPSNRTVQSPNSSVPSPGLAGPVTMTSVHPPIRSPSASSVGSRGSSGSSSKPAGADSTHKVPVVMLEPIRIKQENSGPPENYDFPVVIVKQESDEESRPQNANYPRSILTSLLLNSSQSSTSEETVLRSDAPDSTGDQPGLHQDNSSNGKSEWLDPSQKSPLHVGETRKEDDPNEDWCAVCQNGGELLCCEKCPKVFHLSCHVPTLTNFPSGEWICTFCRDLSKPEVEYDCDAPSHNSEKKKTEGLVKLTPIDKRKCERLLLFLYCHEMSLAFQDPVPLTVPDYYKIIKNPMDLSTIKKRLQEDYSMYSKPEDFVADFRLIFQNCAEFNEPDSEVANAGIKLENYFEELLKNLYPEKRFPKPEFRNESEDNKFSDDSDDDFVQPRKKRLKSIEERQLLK

Sequence of Casein kinase I isoform delta (Homo sapiens) (P48730 whole entry, looked up, canonical isoform): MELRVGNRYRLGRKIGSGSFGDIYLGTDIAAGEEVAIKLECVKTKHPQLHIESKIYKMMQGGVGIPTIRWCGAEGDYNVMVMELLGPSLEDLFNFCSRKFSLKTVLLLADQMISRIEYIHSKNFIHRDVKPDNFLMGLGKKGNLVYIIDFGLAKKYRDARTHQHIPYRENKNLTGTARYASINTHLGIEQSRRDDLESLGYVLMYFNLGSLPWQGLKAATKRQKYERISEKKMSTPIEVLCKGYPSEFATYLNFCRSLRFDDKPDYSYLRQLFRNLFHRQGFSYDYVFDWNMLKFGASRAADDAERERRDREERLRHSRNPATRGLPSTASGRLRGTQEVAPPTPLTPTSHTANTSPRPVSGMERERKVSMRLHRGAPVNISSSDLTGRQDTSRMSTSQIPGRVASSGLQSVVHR
Sequence of Tyrosine-protein kinase ABL1 (Homo sapiens) (P00519 whole entry): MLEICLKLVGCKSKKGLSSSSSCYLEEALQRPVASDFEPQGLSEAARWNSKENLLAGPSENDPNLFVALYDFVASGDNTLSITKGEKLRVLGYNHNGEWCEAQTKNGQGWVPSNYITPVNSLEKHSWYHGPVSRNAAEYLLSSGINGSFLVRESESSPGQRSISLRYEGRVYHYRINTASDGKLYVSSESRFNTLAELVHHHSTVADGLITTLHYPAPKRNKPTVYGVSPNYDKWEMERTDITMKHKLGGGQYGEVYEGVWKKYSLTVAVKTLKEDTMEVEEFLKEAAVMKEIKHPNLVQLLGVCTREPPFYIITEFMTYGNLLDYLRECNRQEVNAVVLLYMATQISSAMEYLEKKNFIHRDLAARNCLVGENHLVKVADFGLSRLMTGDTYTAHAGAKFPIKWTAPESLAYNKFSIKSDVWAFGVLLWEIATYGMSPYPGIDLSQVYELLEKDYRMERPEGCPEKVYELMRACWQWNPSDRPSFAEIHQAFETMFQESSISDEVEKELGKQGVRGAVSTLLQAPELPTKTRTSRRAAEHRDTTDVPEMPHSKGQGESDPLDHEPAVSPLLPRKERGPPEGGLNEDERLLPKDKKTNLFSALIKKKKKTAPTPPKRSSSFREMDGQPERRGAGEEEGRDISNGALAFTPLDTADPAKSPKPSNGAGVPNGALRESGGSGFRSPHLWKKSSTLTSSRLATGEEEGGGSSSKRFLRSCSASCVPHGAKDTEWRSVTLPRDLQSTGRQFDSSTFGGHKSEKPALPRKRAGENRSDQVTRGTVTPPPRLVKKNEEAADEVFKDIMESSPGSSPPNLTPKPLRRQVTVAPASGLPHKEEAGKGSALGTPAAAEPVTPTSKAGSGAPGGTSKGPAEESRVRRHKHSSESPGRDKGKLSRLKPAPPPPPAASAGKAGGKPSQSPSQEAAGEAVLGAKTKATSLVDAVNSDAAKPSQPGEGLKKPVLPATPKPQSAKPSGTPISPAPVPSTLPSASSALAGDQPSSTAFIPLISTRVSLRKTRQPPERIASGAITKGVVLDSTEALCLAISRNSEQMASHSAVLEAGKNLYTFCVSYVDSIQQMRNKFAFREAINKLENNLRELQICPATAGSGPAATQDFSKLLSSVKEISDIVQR
Sequence of Glycogen synthase kinase-3 beta (Homo sapiens) (P49841 whole entry, looked up): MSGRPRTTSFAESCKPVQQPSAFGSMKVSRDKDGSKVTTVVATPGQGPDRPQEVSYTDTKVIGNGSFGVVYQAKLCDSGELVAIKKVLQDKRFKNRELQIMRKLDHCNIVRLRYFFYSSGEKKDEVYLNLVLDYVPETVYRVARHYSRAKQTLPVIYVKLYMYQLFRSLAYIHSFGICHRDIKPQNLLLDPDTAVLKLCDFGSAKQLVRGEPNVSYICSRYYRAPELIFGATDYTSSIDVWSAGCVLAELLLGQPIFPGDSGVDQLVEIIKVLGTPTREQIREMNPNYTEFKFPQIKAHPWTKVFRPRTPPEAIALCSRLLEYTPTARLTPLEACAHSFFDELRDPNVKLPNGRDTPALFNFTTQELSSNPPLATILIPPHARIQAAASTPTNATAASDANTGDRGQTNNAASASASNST
Sequence of Mitogen-activated protein kinase 1 (Homo sapiens) (P28482 whole entry): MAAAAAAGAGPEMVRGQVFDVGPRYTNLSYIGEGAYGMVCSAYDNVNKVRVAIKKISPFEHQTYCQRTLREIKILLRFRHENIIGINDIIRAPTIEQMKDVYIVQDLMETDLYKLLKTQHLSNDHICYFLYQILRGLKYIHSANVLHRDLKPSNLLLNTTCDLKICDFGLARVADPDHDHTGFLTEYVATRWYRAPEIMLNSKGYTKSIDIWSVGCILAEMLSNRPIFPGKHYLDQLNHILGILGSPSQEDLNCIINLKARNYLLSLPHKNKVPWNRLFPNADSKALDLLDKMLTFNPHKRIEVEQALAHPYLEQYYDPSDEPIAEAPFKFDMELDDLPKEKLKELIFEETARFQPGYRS

## O=C(NCCN1CCC2(CC1)C(=O)NCN2c1cccc(F)c1)c1ccc2ccccc2c1
[1]
  ΔTm: -0.28 °C
[2]
  ΔTm: 0.17 °C
[3]
  ΔTm: 0.58 °C
[4]
  ΔTm: -0.14 °C
[5]
  ΔTm: 0.08 °C
[6]
  ΔTm: 0.16 °C
[7]
  ΔTm: 0.18 °C

## Cn1ncc(-c2nc(N[C@H]3CC[C@H](N)CC3)ncc2Cl)c1CC1CC1
[1]
  ΔTm: 0.41 °C
[2]
  ΔTm: 12.7 °C
[3]
  ΔTm: 9.79 °C
[4]
  ΔTm: 9.59 °C
[5]
  ΔTm: 2.41 °C
[6]
  ΔTm: 2.45 °C
[7]
  ΔTm: -3.6 °C

## C[C@@H](CN1CC[C@@]2(C)c3cccc(O)c3C[C@@H]1C2(C)C)OCc1ccccc1
[1]
  ΔTm: -0.13 °C
[2]
  ΔTm: 0.59 °C
[3]
  ΔTm: 0.25 °C
[4]
  ΔTm: -1.13 °C
[5]
  ΔTm: 0.48 °C
[6]
  ΔTm: 0.13 °C
[7]
  ΔTm: 0.17 °C

## CO[C@H](C)CN1CC[C@@]2(C)c3ccc(O)cc3C[C@@H]1C2(C)C
[1]
  ΔTm: 0.21 °C
[2]
  ΔTm: -0.28 °C
[3]
  ΔTm: 0.29 °C
[4]
  ΔTm: -0.8 °C
[5]
  ΔTm: 0.34 °C
[6]
  ΔTm: 0.3 °C
[7]
  ΔTm: 0.33 °C

## CC[C@H]1[C@@H](O)[C@@H]2[C@H](CC[C@]3(C)[C@@H]([C@H](C)CCC(=O)O)CC[C@@H]23)[C@@]2(C)CC[C@@H](O)C[C@@H]12
[1]
  ΔTm: -0.12 °C
[2]
  ΔTm: -0.27 °C
[3]
  ΔTm: 0.56 °C
[4]
  ΔTm: -0.92 °C
[5]
  ΔTm: -0.09 °C
[6]
  ΔTm: -1.71 °C
[7]
  ΔTm: -1.62 °C

## C[C@H](CCC(=O)O)[C@H]1CC[C@H]2[C@@H]3[C@@H](O)C[C@@H]4C[C@H](O)CC[C@]4(C)[C@H]3CC[C@]12C
[1]
  ΔTm: 0.07 °C
[2]
  ΔTm: 0.52 °C
[3]
  ΔTm: 0.77 °C
[4]
  ΔTm: -0.56 °C
[5]
  ΔTm: 0.29 °C
[6]
  ΔTm: -1.74 °C
[7]
  ΔTm: -2.12 °C

## CN1CCN(C(=O)Cc2ccc(N/C(=C3\C(=O)Nc4cc(Cl)ccc43)c3ccccc3)cc2)CC1
[1]
  ΔTm: 8.52 °C
[2]
  ΔTm: 1.7 °C
[3]
  ΔTm: 1.29 °C
[4]
  ΔTm: 6.21 °C
[5]
  ΔTm: -0.19 °C
[6]
  ΔTm: 1.19 °C
[7]
  ΔTm: -2.36 °C

## N[C@H](C(=O)O)[C@@H]1CC(Cl)=NO1
[1]
  ΔTm: -0.08 °C
[2]
  ΔTm: 0.85 °C
[3]
  ΔTm: 0.22 °C
[4]
  ΔTm: 0.23 °C
[5]
  ΔTm: 0.14 °C
[6]
  ΔTm: -0.37 °C
[7]
  ΔTm: -0.82 °C

## Clc1ccccc1C(c1ccccc1)(c1ccccc1)n1cccn1
[1]
  ΔTm: 0.43 °C
[2]
  ΔTm: 0.09 °C
[3]
  ΔTm: -0.01 °C
[4]
  ΔTm: -0.43 °C
[5]
  ΔTm: 0.22 °C
[6]
  ΔTm: -0.47 °C
[7]
  ΔTm: -0.54 °C

## OCC1OC(n2cnc3cc(Cl)c(Cl)cc32)C(O)C1O (centres undefined)
[1]
  ΔTm: 0.32 °C
[3]
  ΔTm: 1.91 °C
[4]
  ΔTm: 0.18 °C
[5]
  ΔTm: 0.27 °C
[6]
  ΔTm: 0.42 °C
[7]
  ΔTm: -1.91 °C

## Cc1nnc2n1-c1sc(CCC(=O)N3CCOCC3)cc1C(c1ccccc1Cl)=NC2
[1]
  ΔTm: 0.15 °C
[2]
  ΔTm: 0.99 °C
[3]
  ΔTm: 0.34 °C
[4]
  ΔTm: -0.2 °C
[5]
  ΔTm: 0.13 °C
[6]
  ΔTm: 0.01 °C
[7]
  ΔTm: 0.29 °C

## COc1ccc(-n2nc(C(F)(F)F)cc2-c2ccc(Cl)cc2)cc1
[1]
  ΔTm: 0.2 °C
[2]
  ΔTm: 1.23 °C
[3]
  ΔTm: 0.03 °C
[4]
  ΔTm: -0.24 °C
[5]
  ΔTm: 0.69 °C
[6]
  ΔTm: -0.08 °C
[7]
  ΔTm: -0.34 °C

## CNC(=O)c1cc(C(=O)NC2CC2)cn(Cc2ccccc2)c1=O
[1]
  ΔTm: 0.07 °C
[2]
  ΔTm: 0.96 °C
[3]
  ΔTm: -0.04 °C
[4]
  ΔTm: -0.41 °C
[5]
  ΔTm: 0.38 °C
[6]
  ΔTm: -0.78 °C
[7]
  ΔTm: -0.29 °C

## Cc1nnc2n1-c1sc3c(c1C(c1ccccc1Cl)=NC2)C[C@@H](C(=O)N1CCOCC1)C3
[1]
  ΔTm: 0.78 °C
[2]
  ΔTm: 0.74 °C
[3]
  ΔTm: 0.17 °C
[4]
  ΔTm: 0.5 °C
[5]
  ΔTm: 0.3 °C
[6]
  ΔTm: 0.11 °C
[7]
  ΔTm: -0.75 °C

## CCN(CC)CCO[C@H]1CC[C@@]2(C)C(=CC[C@@H]3[C@@H]2CC[C@]2(C)C(=O)CC[C@@H]32)C1
[1]
  ΔTm: 0.26 °C
[2]
  ΔTm: 0.63 °C
[3]
  ΔTm: -0.08 °C
[4]
  ΔTm: -0.11 °C
[5]
  ΔTm: 0.35 °C
[6]
  ΔTm: -0.37 °C
[7]
  ΔTm: -0.77 °C

## Cc1cc(Cl)ccc1S(=O)(=O)NC[C@H]1C2CCC(CC2)[C@@H]1/C=C\CCCC(=O)O
[1]
  ΔTm: -0.05 °C
[2]
  ΔTm: -0.53 °C
[3]
  ΔTm: -0.27 °C
[4]
  ΔTm: -1.54 °C
[5]
  ΔTm: 0.13 °C
[6]
  ΔTm: -0.34 °C
[7]
  ΔTm: -0.51 °C

## C[C@H](CCC(=O)O)[C@H]1CC[C@H]2[C@@H]3CC[C@@H]4C[C@H](O)CC[C@]4(C)[C@H]3CC[C@]12C
[1]
  ΔTm: -0.82 °C
[2]
  ΔTm: -1.65 °C
[3]
  ΔTm: -3.52 °C
[4]
  ΔTm: -3.06 °C
[5]
  ΔTm: -0.88 °C
[6]
  ΔTm: -4.37 °C
[7]
  ΔTm: -5.96 °C

## C=CC(=O)N1CCC[C@@H](n2nc(-c3ccc(Oc4ccccc4)cc3)c3c(N)ncnc32)C1
[1]
  ΔTm: 2.63 °C
[2]
  ΔTm: 0.83 °C
[3]
  ΔTm: 0.7 °C
[4]
  ΔTm: -1.96 °C
[5]
  ΔTm: -6.31 °C
[6]
  ΔTm: 6.21 °C
[7]
  ΔTm: -4.01 °C

## Cc1nnc2n1-c1sc3c(c1C(c1ccccc1Cl)=NC2)CC(C(=O)N1CCOCC1)C3 (centres undefined)
[1]
  ΔTm: 0.38 °C
[2]
  ΔTm: 1.08 °C
[3]
  ΔTm: 0.02 °C
[4]
  ΔTm: -0.24 °C
[5]
  ΔTm: 0.25 °C
[6]
  ΔTm: 0.1 °C
[7]
  ΔTm: 0.23 °C

## Cc1nnc2n1-c1sc3c(c1C(c1ccccc1Cl)=NC2)C[C@H](C(=O)N1CCOCC1)C3
[1]
  ΔTm: 0.62 °C
[2]
  ΔTm: 0.85 °C
[3]
  ΔTm: 0.25 °C
[4]
  ΔTm: 0.26 °C
[5]
  ΔTm: 0.42 °C
[6]
  ΔTm: -0.08 °C
[7]
  ΔTm: -0.99 °C

— ChEMBL document CHEMBL5308504, “Tm Shift (DSF) assay results for EUbOPEN Chemogenomics Library” (2023)
